Data taken from PMC4336329 (PLoS ONE, 2015).
Out of some 310,000 compounds screened, about 14,000 (4.5%) showed an effect of 50% or more. The effect is printed as a negative number. For the sample, strong results were picked, then their nearest neighbours and some compounds at random.

molecular target: human ether-à-go-go-related gene (hERG) potassium channel (human, UniProt Q12809); experiment: primary screen, population patch clamp on CHO cells stably expressing hERG; higher = less effect of the substance
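Also: peak tail current of the secondary pulse compared with the same well before compound.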

Chain of human ether-à-go-go-related gene (hERG) potassium channel (Q12809 whole entry, looked up): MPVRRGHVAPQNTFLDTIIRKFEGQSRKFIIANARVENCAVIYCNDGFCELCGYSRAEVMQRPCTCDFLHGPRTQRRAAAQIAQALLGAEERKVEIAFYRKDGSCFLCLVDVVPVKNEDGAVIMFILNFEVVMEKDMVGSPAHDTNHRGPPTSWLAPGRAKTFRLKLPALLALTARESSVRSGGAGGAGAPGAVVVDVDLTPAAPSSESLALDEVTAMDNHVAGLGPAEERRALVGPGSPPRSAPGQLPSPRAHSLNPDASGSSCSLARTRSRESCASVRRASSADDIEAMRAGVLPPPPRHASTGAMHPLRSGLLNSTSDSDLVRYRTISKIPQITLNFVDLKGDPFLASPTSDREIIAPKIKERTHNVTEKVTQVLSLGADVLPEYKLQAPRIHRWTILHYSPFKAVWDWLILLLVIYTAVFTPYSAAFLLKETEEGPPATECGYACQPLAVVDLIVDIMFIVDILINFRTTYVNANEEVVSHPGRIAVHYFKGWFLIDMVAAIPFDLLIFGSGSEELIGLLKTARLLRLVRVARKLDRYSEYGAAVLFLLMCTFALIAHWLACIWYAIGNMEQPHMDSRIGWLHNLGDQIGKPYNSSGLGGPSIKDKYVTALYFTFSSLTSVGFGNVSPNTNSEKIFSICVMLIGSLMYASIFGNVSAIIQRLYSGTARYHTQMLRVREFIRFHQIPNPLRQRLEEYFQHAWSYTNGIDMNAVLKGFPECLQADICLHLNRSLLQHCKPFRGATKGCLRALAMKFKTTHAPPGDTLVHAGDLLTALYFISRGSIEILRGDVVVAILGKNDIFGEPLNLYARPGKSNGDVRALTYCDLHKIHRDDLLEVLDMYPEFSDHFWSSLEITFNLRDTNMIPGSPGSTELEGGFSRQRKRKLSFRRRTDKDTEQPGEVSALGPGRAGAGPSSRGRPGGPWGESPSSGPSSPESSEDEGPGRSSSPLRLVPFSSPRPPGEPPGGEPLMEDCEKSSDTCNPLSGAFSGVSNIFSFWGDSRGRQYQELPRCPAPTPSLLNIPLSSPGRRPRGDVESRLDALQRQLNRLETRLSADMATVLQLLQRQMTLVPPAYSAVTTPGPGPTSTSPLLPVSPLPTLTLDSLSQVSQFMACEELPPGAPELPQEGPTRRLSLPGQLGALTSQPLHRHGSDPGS

| Compound | hERG current change (%, negative = inhibition) at 10uM |
| --- | --- |
| Cc1cc(=O)oc2cc(OCC(=O)N3CCN(C(C)c4ccccc4)CC3)c(Cl)cc12 (centres unmarked) | -35.1% |
| CC(=O)c1ccc(S(=O)(=O)Nc2ccc(-n3cnnn3)cc2)cc1 | -6.16% |
| CCCCOc1ccc([N+](=O)[O-])cc1C(=O)O | 24.9% |
| COCCSc1ccccc1C(=O)N1CCc2ccccc21 | 15.1% |
| Cl.c1ccc(-c2csc(=Nc3cccnc3)n2CC2CCCO2)cc1 (centres unmarked) | -31.4% |
| Cc1ccc(N2CCN(c3ccc(C)cc3)C2c2cccnc2)cc1 | 17.6% |
| CCN(CC(=O)Nc1cc(Cl)ccc1-n1cncn1)Cc1nc2ccccc2c(=O)[nH]1 | -60.3% |
| CC(=O)CCc1ccc(OCCCCn2cncn2)cc1 | -4.29% |
| CCOc1ccc(CCNC(=O)CSCC(=O)Nc2cccc(C)c2)cc1OCC | -8.35% |
| COc1ccc(CN(C(=O)CNC(=O)c2ccco2)C(C(=O)NC2CCCC2)c2ccco2)cc1 (centres unmarked) | -15.9% |
| O=C(Nc1nccs1)c1ccc2c(c1)C(=O)N(Cc1cccnc1)C2=O | -4.17% |
| COc1ccc(S(=O)(=O)N2CCC(C(=O)N[C@@H](C)C(=O)NC3CCCC3)CC2)cc1 | 13.4% |
| COc1ccc(NC(=S)N2CCC(NC(=O)c3ccco3)CC2)cc1 | -6.59% |
| COc1ccc(Cl)cc1C(=O)OCC(=O)NCCNC(=O)COC(=O)c1cc(Cl)ccc1OC | -71.6% |
| CC(C)CNC(=O)NC(=O)COC(=O)c1cc(F)cc(F)c1 | -4.56% |
| Cc1cc(C)cc(N(CCC#N)C(=O)COC(=O)CN2C(=O)NC(C)(C)C2=O)c1 | 19.6% |
| CCN(Cc1ccc2c(c1)OCO2)C(=O)CSc1nc(C)nc2sc(C)c(C)c12 | -5.76% |
| COC(=O)C1=C(C)N(Cc2ccccc2)C(=NCCc2cccnc2)N[C@H]1c1ccccc1 | -63% |
| Clc1ccc2c(NCc3ccccc3)ccnc2c1 | -45.5% |
| C=CCOC(=O)C1=C[C@H](c2ccc(Br)cc2)[C@@H](CCCO)[C@H](OCC)O1 | -55.3% |
| C/C(=N\NC(=O)c1cc(-c2ccncc2)nc2ccccc12)c1ccc(OC(F)F)cc1 | -56.1% |
| CC(=O)NCCC(=O)N1CCCC(N(C)CCc2ccccc2)C1 (centres unmarked) | -26.7% |
| Cl.Nc1ncnc2nc[nH]c12 | 4.95% |
| O=C(Nc1nnc(-c2ccccc2F)s1)Nc1ccccc1F | 23.3% |

| Compound | hERG current change (%, negative = inhibition) at 10uM |
| --- | --- |
| COc1cc(C(=O)N(C)CC2CCN(CCc3cccc(C(F)(F)F)c3)CC2)ccc1C | -78.8% |
| CCOc1cccc2sc(N(CCCN(C)C)C(=O)c3ccc(S(=O)(=O)N(C)CC4CCCO4)cc3)nc12.Cl (centres unmarked) | -77.4% |
| CN(CC(=O)Nc1ccc(F)c(F)c1F)C(=O)c1ccc(-n2cncn2)c([N+](=O)[O-])c1 | -40.6% |
| COc1ccc(-c2noc(CN(Cc3nccn3C)C(C)C)n2)cc1 | -6.99% |
| CN1CCN(C(CNS(=O)(=O)c2ccc(Br)cc2)c2ccc3c(c2)OCO3)CC1 (centres unmarked) | -79.8% |
| CCOC(=O)c1c(CSc2ccsc2)n(C)c2cc(Br)c(O)c(CN(C)C)c12.Cl | -84.2% |
| Cc1onc(-c2c(F)cccc2Cl)c1C(=O)Nc1c(C)n(C)n(-c2ccccc2)c1=O | 0.00478% |
| O=C(CCc1nnc2n(Cc3ccc(F)cc3)c(=O)c3ccccc3n12)NCCCN1CCOCC1 | -16.4% |
| COc1ccccc1CNC(=O)c1cnn2c(C(F)F)cc(C)nc12 | -26.4% |
| O=C(CN1CCCCCC1)NC(c1ccccc1)c1ccccc1.O=C(O)C(=O)O | -57.7% |
| N#Cc1ccccc1/C=N/Nc1nc(-c2ccccc2)c2cc(Cl)ccc2n1 | -46.3% |
| OC(CNCc1ccccc1Cl)COc1ccc(F)cc1 (centres unmarked) | -21.3% |
| COc1ccc(S(=O)(=O)NC(C)CCc2ccccc2)cc1 (centres unmarked) | -3.49% |
| O=c1c2[nH]c3ccccc3c2ncn1CCN1CCNCC1 | 4.97% |
| CCOc1ccc(C(=O)NCC(=O)N2CCN(c3ccc(C(F)(F)F)cn3)CC2)cc1 | -7.32% |
| O=C(C(=O)N1CCCc2ccccc21)c1c[nH]c2ccccc12 | 4.5% |
| C/C(=N/NC(=O)CNC(=O)c1ccco1)c1ccco1 | 2.11% |
| Br.Clc1ccc(C2=CSC3=NCCN23)cc1Cl | -48.2% |
| COc1ccc(NC(=O)CN(C)CC(=O)Nc2sc3c(c2C(N)=O)CCC3)cc1 | -79% |
| Cn1c(-c2ccc(F)cc2)cnc1NCc1cccc(F)c1 | -46% |
| CC(=O)c1ccc(S(=O)(=O)Nc2cc3c(cc2C(C)=O)OCO3)cc1 | 21.2% |
| CCC(C)c1ccccc1NC(=O)C(C)NCCN(C)C.O=C(O)C(=O)O (centres unmarked) | 10.3% |
| Cc1cc(C(=O)Nc2ncn[nH]2)ccc1[N+](=O)[O-] | 26.3% |
